Test results: the supplement of paper PMC7411054
Counter-ions that a name gives are not always drawn.

Assays:
Assay in all cases: lowest phenotypically active concentration; higher = less potent
Conditions in all cases: treatment time: 24 h
HepG2-ACTB-RAB5A = system: HepG2-ACTB-RAB5A
How it was run: (§1)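 Four wells per concentration (0.3, 1, 3 or 9 µM) were treated for 24 h in each of fifteen gene-edited reporter lines from A549, HepG2 and WPMY1 cells, then imaged live. After normalising live-cell features to solvent control wells, deviation was defined as ≥3 of 4 wells lying past the 95th percentile of control Euclidean distances. Reproducibility was defined as a median replicate Pearson correlation above the 95th percentile of non-replicates. Both had to hold for phenotypic activity.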

HepG2-CANX-COX4 = system: HepG2-CANX-COX4
How it was run: as §1

HepG2-GM130-SQSTM1 = system: HepG2-GM130-SQSTM1
How it was run: as §1

HepG2-TP53BP1-CLTA = system: HepG2-TP53BP1-CLTA
How it was run: as §1

HepG2-TUBA1B-RELA = system: HepG2-TUBA1B-RELA
How it was run: as §1

WPMY1-ACTB-RAB5A = system: WPMY1-ACTB-RAB5A
How it was run: as §1

WPMY1-CANX-COX4 = system: WPMY1-CANX-COX4
How it was run: as §1

WPMY1-GM130-SQSTM1 = system: WPMY1-GM130-SQSTM1
How it was run: as §1

WPMY1-TP53BP1-CLTA = system: WPMY1-TP53BP1-CLTA
How it was run: as §1

WPMY1-TUBA1B-RELA = system: WPMY1-TUBA1B-RELA
How it was run: as §1

O=C1Nc2ccc(F)cc2C1=C1Nc2ccccc2C1=NO [5'-Fluoroindirubinoxime]
lowest phenotypically active concentration (HepG2-ACTB-RAB5A): ≤ 0.3 µM | lowest phenotypically active concentration (HepG2-CANX-COX4): ≤ 0.3 µM | lowest phenotypically active concentration (HepG2-GM130-SQSTM1): 1 µM | lowest phenotypically active concentration (HepG2-TP53BP1-CLTA): 1 µM | lowest phenotypically active concentration (HepG2-TUBA1B-RELA): 1 µM | lowest phenotypically active concentration (WPMY1-ACTB-RAB5A): 1 µM | lowest phenotypically active concentration (WPMY1-CANX-COX4): ≤ 0.3 µM | lowest phenotypically active concentration (WPMY1-GM130-SQSTM1): 1 µM | lowest phenotypically active concentration (WPMY1-TP53BP1-CLTA): ≤ 0.3 µM | lowest phenotypically active concentration (WPMY1-TUBA1B-RELA): 1 µM

COCc1c(C(C)C)nc(C(C)C)c(/C=C/[C@@H](O)C[C@@H](O)CC(=O)O)c1-c1ccc(F)cc1 [cerivastatin]
lowest phenotypically active concentration (HepG2-ACTB-RAB5A): ≤ 0.3 µM | lowest phenotypically active concentration (HepG2-CANX-COX4): ≤ 0.3 µM | lowest phenotypically active concentration (HepG2-GM130-SQSTM1): ≤ 0.3 µM | lowest phenotypically active concentration (HepG2-TP53BP1-CLTA): ≤ 0.3 µM | lowest phenotypically active concentration (HepG2-TUBA1B-RELA): ≤ 0.3 µM | lowest phenotypically active concentration (WPMY1-ACTB-RAB5A): ≤ 0.3 µM | lowest phenotypically active concentration (WPMY1-CANX-COX4): ≤ 0.3 µM | lowest phenotypically active concentration (WPMY1-GM130-SQSTM1): ≤ 0.3 µM | lowest phenotypically active concentration (WPMY1-TP53BP1-CLTA): ≤ 0.3 µM | lowest phenotypically active concentration (WPMY1-TUBA1B-RELA): ≤ 0.3 µM

COc1cc2c(Nc3ccc(Br)cc3F)ncnc2cc1OCC1CCN(C)CC1 [vandetanib]
lowest phenotypically active concentration (HepG2-ACTB-RAB5A): 3 µM | lowest phenotypically active concentration (HepG2-CANX-COX4): 3 µM | lowest phenotypically active concentration (HepG2-GM130-SQSTM1): 3 µM | lowest phenotypically active concentration (HepG2-TP53BP1-CLTA): 3 µM | lowest phenotypically active concentration (HepG2-TUBA1B-RELA): 1 µM | lowest phenotypically active concentration (WPMY1-ACTB-RAB5A): 3 µM | lowest phenotypically active concentration (WPMY1-CANX-COX4): 3 µM | lowest phenotypically active concentration (WPMY1-GM130-SQSTM1): 3 µM | lowest phenotypically active concentration (WPMY1-TP53BP1-CLTA): 9 µM | lowest phenotypically active concentration (WPMY1-TUBA1B-RELA): 3 µM

COc1ccc2cc1Oc1ccc(cc1)C[C@H]1c3cc(c(OC)cc3CCN1C)Oc1c(OC)c(OC)cc3c1[C@H](C2)N(C)CC3 [Tetrandrine]
lowest phenotypically active concentration (HepG2-ACTB-RAB5A): 1 µM | lowest phenotypically active concentration (HepG2-CANX-COX4): 3 µM | lowest phenotypically active concentration (HepG2-GM130-SQSTM1): ≤ 0.3 µM | lowest phenotypically active concentration (HepG2-TP53BP1-CLTA): 1 µM | lowest phenotypically active concentration (HepG2-TUBA1B-RELA): ≤ 0.3 µM | lowest phenotypically active concentration (WPMY1-ACTB-RAB5A): 1 µM | lowest phenotypically active concentration (WPMY1-CANX-COX4): 1 µM | lowest phenotypically active concentration (WPMY1-GM130-SQSTM1): ≤ 0.3 µM | lowest phenotypically active concentration (WPMY1-TP53BP1-CLTA): 3 µM | lowest phenotypically active concentration (WPMY1-TUBA1B-RELA): 1 µM

COc1ccc(C[C@H](N)C(=O)N[C@H]2[C@@H](O)[C@H](n3cnc4c(N(C)C)ncnc43)O[C@@H]2CO)cc1 [Puromycin dihydrochloride]
lowest phenotypically active concentration (HepG2-ACTB-RAB5A): ≤ 0.3 µM | lowest phenotypically active concentration (HepG2-CANX-COX4): ≤ 0.3 µM | lowest phenotypically active concentration (HepG2-GM130-SQSTM1): ≤ 0.3 µM | lowest phenotypically active concentration (HepG2-TP53BP1-CLTA): ≤ 0.3 µM | lowest phenotypically active concentration (HepG2-TUBA1B-RELA): ≤ 0.3 µM | lowest phenotypically active concentration (WPMY1-ACTB-RAB5A): ≤ 0.3 µM | lowest phenotypically active concentration (WPMY1-CANX-COX4): 1 µM | lowest phenotypically active concentration (WPMY1-GM130-SQSTM1): ≤ 0.3 µM | lowest phenotypically active concentration (WPMY1-TP53BP1-CLTA): 1 µM | lowest phenotypically active concentration (WPMY1-TUBA1B-RELA): 1 µM

CNC(=O)Nc1ccc(-c2nc(N3CC4CCC(C3)O4)c3cnn(C4CCC5(CC4)OCCO5)c3n2)cc1
lowest phenotypically active concentration (HepG2-ACTB-RAB5A): ≤ 0.3 µM | lowest phenotypically active concentration (HepG2-CANX-COX4): ≤ 0.3 µM | lowest phenotypically active concentration (HepG2-GM130-SQSTM1): ≤ 0.3 µM | lowest phenotypically active concentration (HepG2-TP53BP1-CLTA): ≤ 0.3 µM | lowest phenotypically active concentration (HepG2-TUBA1B-RELA): ≤ 0.3 µM | lowest phenotypically active concentration (WPMY1-ACTB-RAB5A): ≤ 0.3 µM | lowest phenotypically active concentration (WPMY1-CANX-COX4): ≤ 0.3 µM | lowest phenotypically active concentration (WPMY1-GM130-SQSTM1): ≤ 0.3 µM | lowest phenotypically active concentration (WPMY1-TP53BP1-CLTA): ≤ 0.3 µM | lowest phenotypically active concentration (WPMY1-TUBA1B-RELA): ≤ 0.3 µM

Cc1ccc(C(=O)N(CCCN)[C@@H](c2nc3cc(Cl)ccc3c(=O)n2Cc2ccccc2)C(C)C)cc1 [Ispinesib]
lowest phenotypically active concentration (HepG2-ACTB-RAB5A): ≤ 0.3 µM | lowest phenotypically active concentration (HepG2-CANX-COX4): ≤ 0.3 µM | lowest phenotypically active concentration (HepG2-GM130-SQSTM1): ≤ 0.3 µM | lowest phenotypically active concentration (HepG2-TP53BP1-CLTA): ≤ 0.3 µM | lowest phenotypically active concentration (HepG2-TUBA1B-RELA): ≤ 0.3 µM | lowest phenotypically active concentration (WPMY1-ACTB-RAB5A): ≤ 0.3 µM | lowest phenotypically active concentration (WPMY1-CANX-COX4): 3 µM | lowest phenotypically active concentration (WPMY1-GM130-SQSTM1): ≤ 0.3 µM | lowest phenotypically active concentration (WPMY1-TP53BP1-CLTA): ≤ 0.3 µM | lowest phenotypically active concentration (WPMY1-TUBA1B-RELA): ≤ 0.3 µM

C[C@@H](N)[C@H]1CC[C@H](C(=O)Nc2ccncc2)CC1
lowest phenotypically active concentration (HepG2-ACTB-RAB5A): 3 µM | lowest phenotypically active concentration (HepG2-CANX-COX4): 1 µM | lowest phenotypically active concentration (HepG2-GM130-SQSTM1): 1 µM | lowest phenotypically active concentration (HepG2-TP53BP1-CLTA): 1 µM | lowest phenotypically active concentration (HepG2-TUBA1B-RELA): 3 µM | lowest phenotypically active concentration (WPMY1-ACTB-RAB5A): 1 µM | lowest phenotypically active concentration (WPMY1-CANX-COX4): 1 µM | lowest phenotypically active concentration (WPMY1-GM130-SQSTM1): 1 µM | lowest phenotypically active concentration (WPMY1-TP53BP1-CLTA): 9 µM | lowest phenotypically active concentration (WPMY1-TUBA1B-RELA): 1 µM

Nc1ncn([C@@H]2O[C@H](CO)[C@@H](O)[C@H]2O)c(=O)n1 [5-Azacytidine]
lowest phenotypically active concentration (HepG2-ACTB-RAB5A): ≤ 0.3 µM | lowest phenotypically active concentration (HepG2-CANX-COX4): ≤ 0.3 µM | lowest phenotypically active concentration (HepG2-GM130-SQSTM1): ≤ 0.3 µM | lowest phenotypically active concentration (HepG2-TP53BP1-CLTA): ≤ 0.3 µM | lowest phenotypically active concentration (HepG2-TUBA1B-RELA): 1 µM | lowest phenotypically active concentration (WPMY1-ACTB-RAB5A): 3 µM | lowest phenotypically active concentration (WPMY1-CANX-COX4): 3 µM | lowest phenotypically active concentration (WPMY1-GM130-SQSTM1): 1 µM | lowest phenotypically active concentration (WPMY1-TP53BP1-CLTA): 3 µM | lowest phenotypically active concentration (WPMY1-TUBA1B-RELA): 3 µM

COc1cc2nc(N3CCCN(C)CC3)nc(NC3CCN(Cc4ccccc4)CC3)c2cc1OC
lowest phenotypically active concentration (HepG2-ACTB-RAB5A): ≤ 0.3 µM | lowest phenotypically active concentration (HepG2-CANX-COX4): 1 µM | lowest phenotypically active concentration (HepG2-GM130-SQSTM1): ≤ 0.3 µM | lowest phenotypically active concentration (HepG2-TP53BP1-CLTA): 1 µM | lowest phenotypically active concentration (HepG2-TUBA1B-RELA): ≤ 0.3 µM | lowest phenotypically active concentration (WPMY1-ACTB-RAB5A): 1 µM | lowest phenotypically active concentration (WPMY1-CANX-COX4): 1 µM | lowest phenotypically active concentration (WPMY1-GM130-SQSTM1): ≤ 0.3 µM | lowest phenotypically active concentration (WPMY1-TP53BP1-CLTA): 1 µM | lowest phenotypically active concentration (WPMY1-TUBA1B-RELA): 1 µM

COc1c(C)cnc(Cn2cc(C#CCC(C)(C)O)c3c(Cl)nc(N)nc32)c1C
lowest phenotypically active concentration (HepG2-ACTB-RAB5A): ≤ 0.3 µM | lowest phenotypically active concentration (HepG2-CANX-COX4): ≤ 0.3 µM | lowest phenotypically active concentration (HepG2-GM130-SQSTM1): ≤ 0.3 µM | lowest phenotypically active concentration (HepG2-TP53BP1-CLTA): ≤ 0.3 µM | lowest phenotypically active concentration (HepG2-TUBA1B-RELA): ≤ 0.3 µM | lowest phenotypically active concentration (WPMY1-ACTB-RAB5A): ≤ 0.3 µM | lowest phenotypically active concentration (WPMY1-CANX-COX4): ≤ 0.3 µM | lowest phenotypically active concentration (WPMY1-GM130-SQSTM1): ≤ 0.3 µM | lowest phenotypically active concentration (WPMY1-TP53BP1-CLTA): ≤ 0.3 µM | lowest phenotypically active concentration (WPMY1-TUBA1B-RELA): ≤ 0.3 µM

CC(=C/[C@@H](C)C(=O)c1ccc(N(C)C)cc1)/C=C/C(=O)NO [Trichostatin A]
lowest phenotypically active concentration (HepG2-ACTB-RAB5A): ≤ 0.3 µM | lowest phenotypically active concentration (HepG2-CANX-COX4): ≤ 0.3 µM | lowest phenotypically active concentration (HepG2-GM130-SQSTM1): ≤ 0.3 µM | lowest phenotypically active concentration (HepG2-TP53BP1-CLTA): ≤ 0.3 µM | lowest phenotypically active concentration (HepG2-TUBA1B-RELA): ≤ 0.3 µM | lowest phenotypically active concentration (WPMY1-ACTB-RAB5A): ≤ 0.3 µM | lowest phenotypically active concentration (WPMY1-CANX-COX4): ≤ 0.3 µM | lowest phenotypically active concentration (WPMY1-GM130-SQSTM1): ≤ 0.3 µM | lowest phenotypically active concentration (WPMY1-TP53BP1-CLTA): ≤ 0.3 µM | lowest phenotypically active concentration (WPMY1-TUBA1B-RELA): ≤ 0.3 µM

CCCCCCCCCCCCCCCC[n+]1ccn(Cc2ccccc2)c1C
lowest phenotypically active concentration (HepG2-ACTB-RAB5A): 1 µM | lowest phenotypically active concentration (HepG2-CANX-COX4): 1 µM | lowest phenotypically active concentration (HepG2-GM130-SQSTM1): 1 µM | lowest phenotypically active concentration (HepG2-TP53BP1-CLTA): 1 µM | lowest phenotypically active concentration (HepG2-TUBA1B-RELA): 1 µM | lowest phenotypically active concentration (WPMY1-ACTB-RAB5A): 3 µM | lowest phenotypically active concentration (WPMY1-CANX-COX4): 1 µM | lowest phenotypically active concentration (WPMY1-GM130-SQSTM1): 3 µM | lowest phenotypically active concentration (WPMY1-TP53BP1-CLTA): 3 µM | lowest phenotypically active concentration (WPMY1-TUBA1B-RELA): 3 µM

Nc1ncnc2c1c(-c1cnc3[nH]ccc3c1)nn2C1CCCC1
lowest phenotypically active concentration (HepG2-ACTB-RAB5A): 1 µM | lowest phenotypically active concentration (HepG2-CANX-COX4): ≤ 0.3 µM | lowest phenotypically active concentration (HepG2-GM130-SQSTM1): ≤ 0.3 µM | lowest phenotypically active concentration (HepG2-TP53BP1-CLTA): ≤ 0.3 µM | lowest phenotypically active concentration (HepG2-TUBA1B-RELA): ≤ 0.3 µM | lowest phenotypically active concentration (WPMY1-ACTB-RAB5A): 1 µM | lowest phenotypically active concentration (WPMY1-CANX-COX4): 1 µM | lowest phenotypically active concentration (WPMY1-GM130-SQSTM1): 1 µM | lowest phenotypically active concentration (WPMY1-TP53BP1-CLTA): ≤ 0.3 µM | lowest phenotypically active concentration (WPMY1-TUBA1B-RELA): 1 µM
